What all share (assay): DAPPL (digital affinity profiling via proximity ligation, sequencing); 10 mM Tris-HCl pH 7.5, 50 mM NaCl, 1 mM DTT, 4% glycerol, room temperature, 30 min; GST-TFs on glutathione beads, 16-mer random dsDNA library, 0.1% formaldehyde crosslink after washing; high values mean tight binding
In experiment [1] the target is T1, FEV (Homo sapiens, UniProt Q99581 1-238).
T1 sequence: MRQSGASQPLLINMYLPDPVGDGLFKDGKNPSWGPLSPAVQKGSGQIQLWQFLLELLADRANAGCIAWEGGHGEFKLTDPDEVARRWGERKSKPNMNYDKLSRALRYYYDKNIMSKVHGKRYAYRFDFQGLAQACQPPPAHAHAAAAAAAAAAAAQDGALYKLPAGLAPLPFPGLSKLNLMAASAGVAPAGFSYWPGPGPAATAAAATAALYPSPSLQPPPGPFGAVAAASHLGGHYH
The following applies: protein: recombinant; tags: N-terminal GST; dsDNA, one strand shown. The essentials:
(§1)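 Human transcription factors carrying a GST fusion were produced in yeast, bound to glutathione beads, tagged with DNA barcodes and pooled together with a tag-only sample. Each pool was held with 200 nmole of a random double-stranded 16-mer DNA library in Tris/NaCl/DTT/glycerol buffer for 30 min at room temperature, then washed, crosslinked in 0.1% formaldehyde, proximity-ligated with BsaI/T4 ligase (1 h, 37 °C), PCR-amplified and sequenced on an Illumina NextSeq500. Binding signal is the read frequency of each hexamer for a given factor divided by its frequency in the tag-only sample.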

In experiment [2] the target is ETV5 (Homo sapiens, UniProt P41161 1-510). The following applies: protein: recombinant; tags: N-terminal GST; dsDNA, one strand shown. In a few lines:
as §1

In experiment [3] the target is HSF1 (Homo sapiens, UniProt Q00613 1-529). The following applies: protein: recombinant; tags: N-terminal GST; chain copies: 3; dsDNA, one strand shown. In a few lines: as §1
Experiment [4] deals with T2, SPIC (Homo sapiens, UniProt Q8N5J4 1-248).
T2 sequence: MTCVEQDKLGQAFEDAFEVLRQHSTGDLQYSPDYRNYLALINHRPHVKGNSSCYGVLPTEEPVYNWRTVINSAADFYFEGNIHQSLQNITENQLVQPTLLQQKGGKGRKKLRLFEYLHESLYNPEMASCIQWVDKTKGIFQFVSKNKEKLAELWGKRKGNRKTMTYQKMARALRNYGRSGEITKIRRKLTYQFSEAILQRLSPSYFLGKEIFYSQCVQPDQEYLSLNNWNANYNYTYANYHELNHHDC
The following applies: protein: recombinant; tags: N-terminal GST; dsDNA, one strand shown. In a few lines:
as §1

Experiment [5] addresses ELF4 (Homo sapiens, UniProt Q99607 1-663). The following applies: protein: recombinant; tags: N-terminal GST; dsDNA, one strand shown. The essentials: as §1
In experiment [6] the target is T3, ELK4 (Homo sapiens, UniProt P28324-2 1-405).
T3 sequence: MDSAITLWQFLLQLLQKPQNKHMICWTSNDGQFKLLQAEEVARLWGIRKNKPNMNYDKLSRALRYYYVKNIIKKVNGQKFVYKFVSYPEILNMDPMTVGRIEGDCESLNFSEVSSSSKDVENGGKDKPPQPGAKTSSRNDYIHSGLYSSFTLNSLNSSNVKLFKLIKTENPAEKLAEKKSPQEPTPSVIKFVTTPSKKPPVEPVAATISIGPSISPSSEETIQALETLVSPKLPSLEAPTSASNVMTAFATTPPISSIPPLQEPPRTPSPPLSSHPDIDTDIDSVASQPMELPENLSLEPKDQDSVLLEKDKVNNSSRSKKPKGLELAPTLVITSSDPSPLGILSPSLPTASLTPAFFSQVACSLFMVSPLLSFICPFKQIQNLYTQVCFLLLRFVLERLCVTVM
The following applies: protein: recombinant; tags: N-terminal GST; dsDNA, one strand shown. In a few lines: as §1

Experiment [7] deals with T4, ETV2 (Homo sapiens, UniProt O00321 1-342).
T4 sequence: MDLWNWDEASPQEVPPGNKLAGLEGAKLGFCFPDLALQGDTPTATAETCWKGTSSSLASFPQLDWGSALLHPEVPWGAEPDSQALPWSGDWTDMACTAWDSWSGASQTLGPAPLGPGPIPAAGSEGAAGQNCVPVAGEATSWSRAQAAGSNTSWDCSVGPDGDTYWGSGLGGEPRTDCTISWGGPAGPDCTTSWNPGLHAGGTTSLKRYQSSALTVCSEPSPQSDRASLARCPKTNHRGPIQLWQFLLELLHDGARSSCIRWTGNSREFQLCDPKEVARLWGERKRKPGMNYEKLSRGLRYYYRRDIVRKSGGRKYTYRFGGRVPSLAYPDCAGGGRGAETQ
The following applies: protein: recombinant; tags: N-terminal GST; dsDNA, one strand shown. In a few lines:
as §1

The target of experiment [8] is T5, ELF3 (Homo sapiens, UniProt P78545 1-371).
T5 sequence: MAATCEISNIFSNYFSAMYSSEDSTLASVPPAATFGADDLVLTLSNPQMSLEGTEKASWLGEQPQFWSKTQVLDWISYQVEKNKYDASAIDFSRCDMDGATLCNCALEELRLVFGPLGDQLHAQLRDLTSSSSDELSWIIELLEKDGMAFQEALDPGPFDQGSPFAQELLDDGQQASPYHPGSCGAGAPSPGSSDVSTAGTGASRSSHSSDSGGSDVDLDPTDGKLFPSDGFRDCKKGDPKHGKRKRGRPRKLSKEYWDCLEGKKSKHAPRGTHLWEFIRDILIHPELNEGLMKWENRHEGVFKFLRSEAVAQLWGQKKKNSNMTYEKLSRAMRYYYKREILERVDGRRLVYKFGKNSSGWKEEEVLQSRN
The following applies: protein: recombinant; tags: N-terminal GST; dsDNA, one strand shown. The essentials: as §1

The target of experiment [9] is CRX (Homo sapiens, UniProt O43186 1-299). The following applies: protein: recombinant; tags: N-terminal GST; dsDNA, one strand shown. In a few lines:
as §1

The target in experiment [10] is ETV1 (Homo sapiens, UniProt P50549 1-477). The following applies: protein: recombinant; tags: N-terminal GST; dsDNA, one strand shown. The essentials:
as §1

Experiment [11] deals with T6, ERF (Homo sapiens, UniProt P50548 1-548).
T6 sequence: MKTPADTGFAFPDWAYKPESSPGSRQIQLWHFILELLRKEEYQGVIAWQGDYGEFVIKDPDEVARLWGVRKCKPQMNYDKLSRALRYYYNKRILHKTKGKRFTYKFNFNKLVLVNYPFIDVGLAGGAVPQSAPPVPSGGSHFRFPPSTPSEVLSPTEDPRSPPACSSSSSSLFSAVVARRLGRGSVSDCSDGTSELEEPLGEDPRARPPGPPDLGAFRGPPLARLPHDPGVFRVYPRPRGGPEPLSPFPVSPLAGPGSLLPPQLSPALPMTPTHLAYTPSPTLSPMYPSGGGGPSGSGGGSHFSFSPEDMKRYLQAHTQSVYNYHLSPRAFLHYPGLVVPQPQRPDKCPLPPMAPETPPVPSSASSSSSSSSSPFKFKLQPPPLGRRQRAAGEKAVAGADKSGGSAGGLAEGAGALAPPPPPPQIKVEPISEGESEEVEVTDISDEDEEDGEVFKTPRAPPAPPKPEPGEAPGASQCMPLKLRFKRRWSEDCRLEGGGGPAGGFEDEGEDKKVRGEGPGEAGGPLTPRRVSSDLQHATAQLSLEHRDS
The following applies: protein: recombinant; tags: N-terminal GST; dsDNA, one strand shown. In a few lines: as §1

The target of experiment [12] is T7, ETV3L (Homo sapiens, UniProt Q6ZN32 1-361).
T7 sequence: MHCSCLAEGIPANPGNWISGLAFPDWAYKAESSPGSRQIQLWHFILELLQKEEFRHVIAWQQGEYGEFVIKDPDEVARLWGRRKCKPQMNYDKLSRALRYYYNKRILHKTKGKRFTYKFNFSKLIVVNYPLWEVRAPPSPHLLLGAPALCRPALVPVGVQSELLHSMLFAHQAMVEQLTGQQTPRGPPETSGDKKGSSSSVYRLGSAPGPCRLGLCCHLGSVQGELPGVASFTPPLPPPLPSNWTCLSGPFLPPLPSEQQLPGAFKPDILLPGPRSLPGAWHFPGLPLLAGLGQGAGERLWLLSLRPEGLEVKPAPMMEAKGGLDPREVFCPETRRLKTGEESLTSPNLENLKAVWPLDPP
The following applies: protein: recombinant; tags: N-terminal GST; dsDNA, one strand shown. The essentials: as §1

For experiment [13], the target named is T8, ETS2 (Homo sapiens, UniProt P15036 1-469).
T8 sequence: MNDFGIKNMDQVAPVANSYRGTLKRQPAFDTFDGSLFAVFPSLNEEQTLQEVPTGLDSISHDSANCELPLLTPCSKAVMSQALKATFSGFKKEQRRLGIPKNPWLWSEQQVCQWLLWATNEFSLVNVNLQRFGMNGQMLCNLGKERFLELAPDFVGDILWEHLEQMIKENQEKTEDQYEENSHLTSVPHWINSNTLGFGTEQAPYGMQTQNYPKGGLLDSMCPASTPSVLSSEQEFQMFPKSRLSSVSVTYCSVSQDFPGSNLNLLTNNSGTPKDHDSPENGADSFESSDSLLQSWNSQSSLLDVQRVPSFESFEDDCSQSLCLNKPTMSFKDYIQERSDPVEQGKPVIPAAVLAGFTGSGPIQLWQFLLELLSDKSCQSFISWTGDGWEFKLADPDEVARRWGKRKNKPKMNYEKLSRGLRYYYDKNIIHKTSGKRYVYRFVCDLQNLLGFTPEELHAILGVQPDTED
The following applies: protein: recombinant; tags: N-terminal GST; dsDNA, one strand shown. In a few lines: as §1

In experiment [14] the target is T9, SPDEF (Homo sapiens, UniProt O95238 1-335).
T9 sequence: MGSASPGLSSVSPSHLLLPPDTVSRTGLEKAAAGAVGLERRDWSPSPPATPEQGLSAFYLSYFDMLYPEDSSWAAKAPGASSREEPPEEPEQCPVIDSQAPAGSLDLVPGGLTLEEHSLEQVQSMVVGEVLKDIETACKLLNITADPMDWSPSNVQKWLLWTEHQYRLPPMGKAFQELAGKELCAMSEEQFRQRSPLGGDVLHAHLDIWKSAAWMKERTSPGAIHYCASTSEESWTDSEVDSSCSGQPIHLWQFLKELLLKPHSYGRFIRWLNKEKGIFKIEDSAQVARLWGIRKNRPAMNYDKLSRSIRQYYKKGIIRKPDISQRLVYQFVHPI
The following applies: protein: recombinant; tags: N-terminal GST; dsDNA, one strand shown. In a few lines: as §1

Experiment [15] has as its target T10, ETV7 (Homo sapiens, UniProt Q9Y603 1-341).
T10 sequence: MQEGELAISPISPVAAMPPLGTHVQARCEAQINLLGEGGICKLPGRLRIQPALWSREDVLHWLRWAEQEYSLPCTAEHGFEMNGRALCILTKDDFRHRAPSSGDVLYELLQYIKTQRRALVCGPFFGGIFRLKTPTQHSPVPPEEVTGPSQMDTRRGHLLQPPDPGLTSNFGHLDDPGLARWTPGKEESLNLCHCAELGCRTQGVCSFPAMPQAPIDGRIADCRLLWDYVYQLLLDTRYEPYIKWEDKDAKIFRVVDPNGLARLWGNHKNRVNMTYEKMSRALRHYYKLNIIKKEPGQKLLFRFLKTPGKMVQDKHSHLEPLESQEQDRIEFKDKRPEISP
The following applies: protein: recombinant; tags: N-terminal GST; dsDNA, one strand shown. The essentials: as §1

The target in experiment [16] is T11, ELF5 (Homo sapiens, UniProt Q9UKW6-2 1-255).
T11 sequence: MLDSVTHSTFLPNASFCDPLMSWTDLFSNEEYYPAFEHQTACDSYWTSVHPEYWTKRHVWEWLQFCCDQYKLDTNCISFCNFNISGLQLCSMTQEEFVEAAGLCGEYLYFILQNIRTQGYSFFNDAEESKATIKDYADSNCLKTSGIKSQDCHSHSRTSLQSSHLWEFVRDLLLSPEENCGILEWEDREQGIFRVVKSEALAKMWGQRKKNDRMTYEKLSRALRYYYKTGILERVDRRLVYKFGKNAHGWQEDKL
The following applies: protein: recombinant; tags: N-terminal GST; dsDNA, one strand shown. In a few lines:
as §1

For experiment [17], the target named is T12, ETV3 (Homo sapiens, UniProt P41162-2 1-143).
T12 sequence: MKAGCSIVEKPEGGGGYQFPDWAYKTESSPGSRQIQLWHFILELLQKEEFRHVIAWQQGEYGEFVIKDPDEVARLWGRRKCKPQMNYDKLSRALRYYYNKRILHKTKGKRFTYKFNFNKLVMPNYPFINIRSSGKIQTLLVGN
The following applies: protein: recombinant; tags: N-terminal GST; dsDNA, one strand shown. The essentials: as §1

The target of experiment [18] is ETV6 (Homo sapiens, UniProt P41212 1-452). The following applies: protein: recombinant; tags: N-terminal GST; dsDNA, one strand shown. In a few lines: as §1
ETV6, sequence (P41212 whole entry): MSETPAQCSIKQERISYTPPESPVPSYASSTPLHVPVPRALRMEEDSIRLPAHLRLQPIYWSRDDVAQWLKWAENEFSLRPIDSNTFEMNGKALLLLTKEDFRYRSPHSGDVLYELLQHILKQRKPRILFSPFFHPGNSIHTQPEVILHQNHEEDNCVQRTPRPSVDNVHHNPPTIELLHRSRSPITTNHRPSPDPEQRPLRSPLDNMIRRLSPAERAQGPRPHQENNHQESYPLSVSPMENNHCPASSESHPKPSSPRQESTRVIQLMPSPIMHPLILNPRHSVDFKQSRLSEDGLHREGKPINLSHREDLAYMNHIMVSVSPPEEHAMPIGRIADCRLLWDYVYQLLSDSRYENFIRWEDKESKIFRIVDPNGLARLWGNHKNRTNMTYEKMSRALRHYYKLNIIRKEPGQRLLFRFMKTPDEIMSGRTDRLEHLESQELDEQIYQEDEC

ETV1, sequence (P50549 whole entry): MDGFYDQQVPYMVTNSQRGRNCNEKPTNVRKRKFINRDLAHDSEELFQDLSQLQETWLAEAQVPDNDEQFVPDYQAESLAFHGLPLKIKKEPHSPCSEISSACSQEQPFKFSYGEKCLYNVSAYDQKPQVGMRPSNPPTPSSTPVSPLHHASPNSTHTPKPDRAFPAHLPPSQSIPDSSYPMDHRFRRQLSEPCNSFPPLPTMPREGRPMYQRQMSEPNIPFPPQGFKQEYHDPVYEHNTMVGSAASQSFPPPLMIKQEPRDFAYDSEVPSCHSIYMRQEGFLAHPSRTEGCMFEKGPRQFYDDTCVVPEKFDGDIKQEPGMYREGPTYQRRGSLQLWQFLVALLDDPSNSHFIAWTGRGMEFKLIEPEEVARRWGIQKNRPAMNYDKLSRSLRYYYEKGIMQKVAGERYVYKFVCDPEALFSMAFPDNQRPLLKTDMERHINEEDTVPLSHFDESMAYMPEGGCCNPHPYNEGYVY
CRX, sequence (O43186 whole entry): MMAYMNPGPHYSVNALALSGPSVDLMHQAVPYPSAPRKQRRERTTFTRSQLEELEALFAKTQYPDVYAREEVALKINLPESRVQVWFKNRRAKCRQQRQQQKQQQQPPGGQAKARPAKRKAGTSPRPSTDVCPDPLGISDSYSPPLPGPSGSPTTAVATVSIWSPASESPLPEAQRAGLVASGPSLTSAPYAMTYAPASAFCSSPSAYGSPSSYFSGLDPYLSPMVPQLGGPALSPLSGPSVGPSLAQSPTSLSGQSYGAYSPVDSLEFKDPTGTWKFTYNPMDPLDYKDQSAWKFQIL
ETV5, sequence (P41161 whole entry): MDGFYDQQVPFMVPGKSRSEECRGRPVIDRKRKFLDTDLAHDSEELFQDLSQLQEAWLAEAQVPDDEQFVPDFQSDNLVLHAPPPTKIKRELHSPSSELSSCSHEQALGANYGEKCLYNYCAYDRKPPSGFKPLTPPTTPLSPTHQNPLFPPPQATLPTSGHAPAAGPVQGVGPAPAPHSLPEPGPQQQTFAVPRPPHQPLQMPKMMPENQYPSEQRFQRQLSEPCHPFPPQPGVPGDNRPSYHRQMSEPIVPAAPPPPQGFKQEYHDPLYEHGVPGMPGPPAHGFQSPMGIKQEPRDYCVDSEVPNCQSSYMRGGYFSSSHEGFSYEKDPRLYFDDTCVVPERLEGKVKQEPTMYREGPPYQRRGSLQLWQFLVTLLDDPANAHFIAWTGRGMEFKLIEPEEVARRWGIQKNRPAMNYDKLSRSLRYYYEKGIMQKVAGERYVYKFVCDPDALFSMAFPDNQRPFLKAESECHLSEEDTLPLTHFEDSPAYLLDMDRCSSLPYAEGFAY
ELF4, sequence (Q99607 whole entry): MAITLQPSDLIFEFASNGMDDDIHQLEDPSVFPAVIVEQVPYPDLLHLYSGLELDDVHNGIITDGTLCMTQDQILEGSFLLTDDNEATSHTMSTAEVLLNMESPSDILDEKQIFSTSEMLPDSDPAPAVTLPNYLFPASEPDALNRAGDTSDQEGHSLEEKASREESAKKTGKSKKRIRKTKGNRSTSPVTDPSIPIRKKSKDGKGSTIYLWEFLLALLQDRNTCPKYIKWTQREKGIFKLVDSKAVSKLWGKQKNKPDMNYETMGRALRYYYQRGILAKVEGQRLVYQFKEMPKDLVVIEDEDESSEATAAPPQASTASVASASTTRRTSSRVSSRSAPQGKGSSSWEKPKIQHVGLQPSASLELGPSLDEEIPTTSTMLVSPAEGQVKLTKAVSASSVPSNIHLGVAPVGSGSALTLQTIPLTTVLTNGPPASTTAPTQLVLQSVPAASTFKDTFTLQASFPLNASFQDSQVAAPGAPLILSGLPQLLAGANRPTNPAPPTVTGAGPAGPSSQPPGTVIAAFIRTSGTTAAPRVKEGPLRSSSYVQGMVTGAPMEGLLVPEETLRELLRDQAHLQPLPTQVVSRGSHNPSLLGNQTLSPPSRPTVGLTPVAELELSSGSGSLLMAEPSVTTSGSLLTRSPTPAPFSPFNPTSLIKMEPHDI
HSF1, sequence (Q00613 whole entry): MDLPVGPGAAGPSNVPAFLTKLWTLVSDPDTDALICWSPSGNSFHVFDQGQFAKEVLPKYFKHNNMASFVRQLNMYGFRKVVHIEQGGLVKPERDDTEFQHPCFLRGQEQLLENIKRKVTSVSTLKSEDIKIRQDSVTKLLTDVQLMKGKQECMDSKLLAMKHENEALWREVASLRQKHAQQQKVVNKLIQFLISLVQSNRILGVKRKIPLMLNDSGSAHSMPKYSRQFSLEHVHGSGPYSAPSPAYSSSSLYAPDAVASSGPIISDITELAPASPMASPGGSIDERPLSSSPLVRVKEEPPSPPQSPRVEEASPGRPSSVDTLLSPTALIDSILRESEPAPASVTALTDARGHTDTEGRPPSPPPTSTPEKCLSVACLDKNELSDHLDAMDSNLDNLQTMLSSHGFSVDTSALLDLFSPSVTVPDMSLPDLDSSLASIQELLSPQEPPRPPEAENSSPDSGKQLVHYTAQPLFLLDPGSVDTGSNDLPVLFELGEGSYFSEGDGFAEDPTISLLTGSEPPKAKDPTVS

For GTATAT, the binding signal in experiment [1] was 1.06 fold enrichment (6-mer frequency, TF over GST control); in [2], 1.19 fold enrichment (6-mer frequency, TF over GST control); in [3] it was 1.04 fold enrichment (6-mer frequency, TF over GST control); in [4], 1.18 fold enrichment (6-mer frequency, TF over GST control); in [5], 1.17 fold enrichment (6-mer frequency, TF over GST control); in experiment [6] it was 1.21 fold enrichment (6-mer frequency, TF over GST control). In addition, the binding signal is 1.12 fold enrichment (6-mer frequency, TF over GST control) in experiment [7]; 1.02 fold enrichment (6-mer frequency, TF over GST control) in [8]; 1.07 fold enrichment (6-mer frequency, TF over GST control) in experiment [9]; 1.18 fold enrichment (6-mer frequency, TF over GST control) in [10]; 1.11 fold enrichment (6-mer frequency, TF over GST control) in [11]; 1.16 fold enrichment (6-mer frequency, TF over GST control) in experiment [12]. Further, the binding signal was 1.14 fold enrichment (6-mer frequency, TF over GST control) in experiment [13]; 1.37 fold enrichment (6-mer frequency, TF over GST control) in [14]; 1.13 fold enrichment (6-mer frequency, TF over GST control) in experiment [15]; 1.15 fold enrichment (6-mer frequency, TF over GST control) in [16]; 1.25 fold enrichment (6-mer frequency, TF over GST control) in [17]; 1.09 fold enrichment (6-mer frequency, TF over GST control) in [18].

Source of the values: publication PMC7862700, “An all-to-all approach to the identification of sequence-specific readers for epigenetic DNA modifications on cytosine”.
